# Reference: PubChem BioAssay (NCI)
# This is part of a sample that, as a whole, favours compounds with a hit. Of some 83,000 tested, about 20% had one in any assay.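 Single-concentration screen, 48 h exposure, 96-well plates. Endpoint: percent growth. Below 10 = active.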 Calls of active or inactive are those of the source.
# Tested on: HL-60(TB) leukemia
# Test: NCI-60 one-dose screen, 48 h (100 = growth as untreated, 0 = no growth, -100 = all killed)
# Conditions: 10 µM unless noted
row,SMILES,growth
1,CCCCCCNC(=O)Oc1ccc(/C(=C(\C)c2ccc(Cl)cc2)c2ccc(OCCN(CC)CC)cc2)cc1,44.3% (inactive)
2,O=C(c1c[nH]c2ccccc12)c1n[nH]c(=S)n1-c1ccc([N+](=O)[O-])cc1,61.4% (inactive)
3,O=c1[nH]nc(-c2ccccc2)c2sc3ncc(-c4ccc(Br)cc4)n3c12,12.7% (inactive)
